From PubChem
Pf growth 48h: inhibits P. falciparum growth in the first generation, 48 h. P. falciparum luciferase growth in erythrocytes, 48 h. Potency, µM (doses to about 28.7 µM), for the others: at the top dose activity change, negative = inhibition, most hits filed as inhibitors. 5.9% of 310,000 active. AID 504832; further: potency means the concentration at half of the fitted maximal effect; on the % scale 0 is the no-effect control and ±100 the full control effect
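Here the parasites carry a stable luciferase gene and grow inside erythrocytes in Albumax-based RPMI medium with compound for one erythrocytic cycle. Activity is scored as loss of luminescent signal.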
Pf growth 96h: P. falciparum growth inhibition at 96 hours; P. falciparum luciferase reporter growth, 96 h; Potency, µM (highest dose often 28.7 µM), inactives show top-dose activity change, negative = inhibition, usual class: inhibitors; 6.9% of 320,000 active; AID 504834; further: potency means the concentration at half of the fitted maximal effect; on the % scale 0 is the no-effect control and ±100 the full control effect
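P. falciparum expressing integrated firefly luciferase grown in erythrocytes (2% hematocrit, 0.05% parasitemia final) with compounds for 96 hours at 37 C, 5% CO2. Growth inhibition read as loss of luminescence after adding luciferase detection reagent.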
HCV inh: HCV inhibition; Potency, µM (doses to about 41.8 µM), for inactives: top-dose activity change, negative = inhibition, most hits filed as inhibitors; Huh7.5.1 HCVcc-Cre infection, luciferase reporter, 44 h; 3.4% of 340,000 active; AID 651820; further: potency means the concentration at half of the fitted maximal effect; on the % scale 0 is the no-effect control and ±100 the full control effect
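Compounds are dispensed onto cells plated 4 h earlier at 1,000 per well, with HCVcc-Cre virus (about 0.5 moi) added next. Following 44 h of culture, luminescent signal is measured for 15 sec after 15 min with substrate at room temperature.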
HCMV antiviral: blocks human cytomegalovirus replication; HFF cells, HCMV-luciferase reporter, 72 h; active compounds read low; activity change, negative = inhibition, % at 57.5 µM; 4.5% of 410,000 active; AID 1259415; in the data active means activity change below about -60%; inconclusive means no clear call, values can overlap the other calls; inactive means above about -39%; further: on the % scale 0 is the no-effect control and ±100 the full control effect
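Two-dose cell screen: HFF monolayers treated with compounds and infected with luciferase-expressing HCMV at 1 PFU/cell, 72 h at 37C, then lysed for luciferase measurement.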
Sm TGR inh: S. mansoni TGR enzyme inhibition; Q962Y6; purified TGR, DTNB reduction, TNB absorbance 405 nm; Potency, µM (series often up to 114 µM), inactives show at the top dose activity change, negative = inhibition, most hits filed as inhibitors; 3% of 360,000 active; AID 485364; further: potency means the concentration at half of the fitted maximal effect; on the % scale 0 is the no-effect control and ±100 the full control effect; nearly all actives have a fitted effect of over 60% in size
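Kinetic colorimetric format: TGR-catalysed, NADPH-driven DTNB reduction monitored via TNB absorbance. Enzyme dispensed at 20 nM; compound exposure 15 min at room temperature before reaction start.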
SARS PLpro yeast: blocks SARS-CoV papain-like protease in a yeast assay; S. cerevisiae expressing SARS-CoV PLpro, growth rescue; Potency, µM (titrated, usually from 32.9 µM), for the others: at the top dose activity, positive = growth rescue, most hits filed as activators; 0.19% of 330,000 active; calls by dose curve; further: potency means the concentration at half of the fitted maximal effect; 0% is about no effect; nearly all actives have a fitted effect of over 55% in size
* = called active by the depositor; ? = inconclusive; · = no result shown; ! = not confirmed by another sample; [ ] = remark or other dose. Rows were chosen to be rich in hits. Some 15% of all compounds tested hit in one or more screens of this group. Unless noted, the call rests on the fitted dose curve; in most records, active means well fitted curve in the direction sought with a large enough effect; inconclusive means small, poorly fitted or top-dose-only effect, or another doubt; inactive means no such curve, though single readings can be large; an effect the other way counts as inactive or inconclusive.

SMILES	Pf growth 48h	Pf growth 96h	HCV inh	HCMV antiviral	Sm TGR inh	SARS PLpro yeast
N#C/C(=C\c1ccncc1)C(=O)Nc1ccc(C(=O)O)cc1	0%	4%	13%	-99*	0%	0%
COc1ccc(-n2c(SCC(=O)NCc3ccccc3)nc3n[nH]c(C)c3c2=N)cc1	·	·	·	2	6%	·
COC(=O)[C@]12CCCCC=C1N(Cc1cccc3ccccc13)C(=O)[C@H](CC(=O)NCCC(C)C)C2	·	·	·	-61*	·	·
Cc1ccc(C)c(NC(=S)/C(=C(\[O-])c2ccc(Cl)s2)[n+]2ccccc2)c1	?	5.9µM*	-12%	55	-3%	0%
COc1ccc(NC(=O)N[C@@H](Cc2ccccc2)C(=O)NN)cc1	?	?	?	22	-2%	-1%
C=CCC[C@H](CCCCC)OC(=O)/C=C/[C@@H](O)[C@H](O)C[C@@H](O)CC=C	·	·	·	-22	·	·
Cc1cccc(C)c1NC(=O)Cn1c(CN2CCCCC2)nc2ccccc2c1=O	15µM*	131%	1%	17	-3%	8%
Cc1cc(-n2c(C)cc(C(=O)CN3C(=O)NC4(CCCCC4C)C3=O)c2C)no1 (stereo not given)	2.3µM*	-6%	?	21	-15%	-1%
CC(C)NC(=O)Cn1c(SCC(=O)NC2CCCC2)nc2ccccc21	-15%	5%	6%	-12	1%	-1%
COc1ccc(NC(=O)CN(C)C(=O)CSCc2ccc(C)cc2)cc1	?	?	0%	31	-9%	3%
O=C(N/N=C/C(Cl)=C/c1ccccc1)c1ccco1	5.2µM*	?	-15%	5	-12%	-3%
CCOc1ccc(S(=O)(=O)NCc2ccc3c(c2)CCN3C(=O)c2ccc(C)cc2)cc1	·	·	·	?	1%	·
COC(OC)c1ccnc(-c2ccc(OC(C)=O)cc2)n1	28%	125%	14%	-83*	0%	4%
Cc1cc(=O)oc2c1c(C)nn2-c1ccc(Br)cc1	-28%	2.9µM*	?	-15	-7%	1%
Cc1cc2cc(CN(Cc3nnnn3C3CCCCC3)CC3CCCO3)c(=O)[nH]c2cc1C (stereo not given)	8.3µM*	-11%	-2%	?	-29%	3%
CCNC(=O)/C(=C/c1ccco1)NC(=O)/C=C/c1ccccc1	-15%	8%	0%	-7	40µM*	5%
CCn1cc(C(=O)O)c(=O)c2cc(F)c(N3CCNCC3)nc21	3.6µM*	1.4µM*	-2%	92	·	·
CC(OC(=O)c1ccc(S(C)(=O)=O)c([N+](=O)[O-])c1)C(=O)NC1C2CC3CC(C2)CC1C3 (stereo not given)	·	·	·	-97*	·	·
CC1CCCCN1C(=O)Cn1c(SCC(=O)N(C)c2ccccc2)nc2ccccc21 (stereo not given)	·	·	·	-24	-1%	·
COc1cc(C(=O)NCCOc2ccc(Cl)cc2)ccc1OCc1c(C)noc1C	?	?	-25%	-19	-1%	0%
CCCCCn1c(=O)[nH]c2cc(C(=O)N3CCN(c4cccc(Cl)c4)CC3)ccc2c1=O	·	·	·	2	1%	·
O=C(Cc1ccc(F)cc1)N1CCN=C1SCc1ccc([N+](=O)[O-])cc1	?	?	?	-68*	-18%	10%
CCCN(CCC)S(=O)(=O)c1ccc(NC(=O)COc2ccccc2)cc1	·	9.3µM*	-5%	2	0%	-8%
Cc1ccn2c(=O)nc(SCC(=O)NCCc3ccccc3)nc2c1	13%	7%	-5%[8.37 µM]	7	-8%	2%
Cc1ccc(NC(=O)c2sc3nc[nH]c(=O)c3c2C)cc1C	·	·	·	201	3%	·
SMILES	Pf growth 48h	Pf growth 96h	HCV inh	HCMV antiviral	Sm TGR inh	SARS PLpro yeast
CC(C)n1cnc2c(NCc3ccccc3)cc(Cc3ccc(F)cc3)cc21	10µM*	6.6µM*	?	-24	3%	2%
Cc1ccccc1/C=N/Nc1ncnc2nc[nH]c12	-15%	8%	-1%	53	0%	-1%
NC(=O)C1CCN(c2nc(-c3ccc4ccccc4c3)cs2)CC1	?	?	·	-24	?	2%
COc1cccc(C2=NC(C)(C)NC(c3ccccc3O)C2)c1 (stereo not given)	9.3µM*	0%	-29%	-9	-15%	-8%
CC(=O)C1C(=O)c2c(cccc2[N+](=O)[O-])C1=Nc1cccc(Cl)c1 (stereo not given)	1.5µM*	?	?	77	?	1%
O=C(Nc1cccc(Br)c1)Nc1nc2c(s1)CCCCCC2	·	·	·	-86*	10%	·
COc1ccc(CNC(=O)[C@@H](NC(=O)C2CCN(C(=O)[C@@H](N)CC(C)C)CC2)C(C)C)cc1	-13%	-7%	0%	2	-3%	2%
O=C1NC[C@H](c2ccccc2)N(CCc2cccc(F)c2)C1=O	0%	6%	17%	-2	17%	2%
CC1CCCN(S(=O)(=O)c2ccc(NC(=O)C3CCN(C(=O)c4ccco4)CC3)cc2)C1 (stereo not given)	-21%	?	-29%	-60*	8%	4%
COc1ccc([C@@H]2[C@H](C(=O)N3CCCC3)CC(=O)N2C(=O)c2ccccc2)cc1	·	·	·	-4	·	·
NC(=O)CCC1NC(=O)C(Cc2ccccc2)NC(=O)C(Cc2ccc(O)cc2)NC(=O)CCSSCC(C(=O)N2CCCC2C(=O)NC(CCCN=C(N)N)C(=O)NCC(N)=O)NC(=O)C(CC(N)=O)NC1=O (stereo not given)	16%	1%	·	·	·	·
O=C(Nc1cccc(F)c1)c1ccc2oc(=O)n(Cc3ccccc3)c2c1	·	·	·	-68*	-2%	·
CC(=O)c1c(OCC(=O)O)ccc2c(C)cc(=O)oc12	1%	·	-3%	7	1%	·
O=C(c1cc(-c2ccc(O)cc2)on1)N1CCN(c2ccc(F)cc2)CC1	-14%	45%	?	-63*	-18%	14%
CC(=O)Nc1ccc(Nc2nc(C)c([N+](=O)[O-])c(Nc3ccc(NC(C)=O)cc3)n2)cc1	-26%	2.1µM*	?	26	-16%	-2%
O=C(Nc1cccc(S(=O)(=O)N2CCCC2)c1)c1cc(-c2ccccn2)nc2ccccc12	12µM*	?	?	4	7%	0%
